Records with an inconclusive call do not appear. A number with no mark means an inactive call. Activity calls are given as the source filed them. Calls come from the whole dose curve; as a rule, active = well fitted inhibition curve with a large enough effect; inconclusive = small, poorly fitted or top-dose-only effect; inactive = flat fitted curve, though single readings scatter.
Assay: CHOP2 Reporter Counterscreen Assay for Inhibitors of Ubiquitin-specific Protease USP2a;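 note: activated enterokinase alone at 50 pM in a cell-free format rather than USP2a or CHOP2; nearly all actives have a fitted effect of over 55% in size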
Conditions: purified enterokinase, fluorogenic substrate, 485/531 nm; series mostly up to 38.3 µM; activity change, negative = inhibition: at the top concentration
Method in brief: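 Cell-free counterscreen with pre-activated enterokinase alone (50 pM final) in 20mM Tris-HCl pH 8.0, 2mM CaCl2, 2mM beta-mercaptoethanol, 0.05% CHAPS; compound preincubation 30 min RT, reporter substrate 25nM final, fluorescence read after 10 min (Ex 485/Em 531).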
% is set by controls: 0 for no effect and ±100 for the full control effect; potency is the fitted concentration of half-maximal effect.

SMILES | Potency | activity change, negative = inhibition [%]
O=C(Nc1ccc(C2=NCCN2)cc1)c1ccc(C(=O)Nc2ccc(C3=NCCN3)cc2)c([N+](=O)[O-])c1 | 7.94 µM (active) | –
O=C(CCCN1C(=O)c2ccccc2C1=O)NC1=NCCS1 | – | 4.73
CC(C)(C)[C@H]1COC(=O)[C@@H](Cc2ccc(F)cc2)C/C=C\C[C@@H](CC(=O)N[C@@H](CO)Cc2ccccc2)C(=O)N1 | – | 6.11
Cn1c(SCc2nc3ccccc3s2)nnc1-c1cccs1 | – | 1.81
O=C(NCCC1=CCCCC1)C1CCCN(S(=O)(=O)c2cnc[nH]2)C1 (stereo not given) | – | -0.374
CCOc1ccc(C=NNc2ccc(S(=O)(=O)Nc3ccccc3C(=O)O)cc2[N+](=O)[O-])cc1 | 11.2 µM (active) | –
Cc1ccccc1[C@@H]1C(C#N)=C(N)S[C@H]1C(=O)c1ccccc1 | – | -0.33
CCOC(=O)C1CCCN(C(=O)c2cc(-c3ccco3)nc3ccccc23)C1 (stereo not given) | 5.62 µM (active) | –
Cc1noc(/C=C/c2ccco2)c1S(=O)(=O)N1CCC(C(=O)N2CCc3ccccc3C2)CC1 | – | -1.98
CCCC(c1nnnn1Cc1ccc(OC)cc1)N1CCC(C(N)=O)CC1 (stereo not given) | – | 1.02
O=C(COC(=O)c1c2c(nc3ccccc13)/C(=C/c1ccco1)CC2)NC1CCCC1 | 2 µM (active) | –
Cc1ccc(NC(=O)c2cc3c(=O)oc4ccccc4c3s2)nc1 | – | 7.35
Cn1nnnc1Sc1ncnc2scc(-c3ccc4c(c3)OCO4)c12 | – | -2.6
CCc1sc(/C=C(/C#N)C(N)=S)cc1[N+](=O)[O-] | – | -6.11
C[C@](N)(Cc1ccc(O)c(O)c1)C(=O)O | – | -9.19
CCCOc1ccc(N2C(=O)CC(NCCc3ccc(S(N)(=O)=O)cc3)C2=O)cc1 (stereo not given) | – | 0.525
COc1cccc(N2C(=O)C3CCCN3C2c2ccc(N(C)C)cc2)c1 (stereo not given) | – | 1.86
O=[N+]([O-])c1cc(-c2ccc(/C=N\n3cnnc3)o2)cc([N+](=O)[O-])c1 | 10 µM (active) | –
Cc1cc(/C=C2\C(=N)N3N=C(c4ccco4)SC3=NC2=O)c(C)n1Cc1ccccc1 | 7.08 µM (active) | –
CCOc1cc(/C=C2\C(=O)N(c3nc(-c4ccc(Br)cc4)cs3)N=C2c2ccccc2)ccc1O | 4.47 µM (active) | –

SMILES | Potency | activity change, negative = inhibition [%]
O=C(c1cccc(F)c1)N1CCN(S(=O)(=O)c2ccccc2)CC1 | – | 3.3
COc1ccc2nc(C)cc(SCC(=O)N/N=C/c3c(OC)ccc4ccccc34)c2c1 | – | -0.214
O=C(Cc1ccc(S(=O)(=O)N2CCOCC2)s1)Nc1nc2c(s1)CCCC2 | 10 µM (active) | –
CCc1nnc(NC(=O)CSc2nccn2-c2cccc(C)c2)s1 | – | -0.253
CCN(Cc1ccncc1)C(=O)c1cccs1 | – | -5.8
O=C(Oc1ccccc1C(=O)Nc1ccccc1)c1ccccc1Br | – | -2.06
O=C(CCNc1cccc(Cl)c1)c1ccco1 | – | -1.57
CC(CN1CCCCC1)OC(=O)c1ccc(Cl)cc1 (stereo not given) | – | 0.866
CCOC(=O)N1CCN(C(=O)CN(c2ccc(C)c(C)c2)S(=O)(=O)c2ccccc2)CC1 | – | -3.06
O=C1NC(=Nc2ccc3ccccc3c2)S/C1=C/c1ccco1 | 10 µM (active) | –
CCOC(=O)N1CCN(S(=O)(=O)c2ccc(C)cc2)C1c1ccc(OC)cc1 (stereo not given) | – | 1.57
Cc1cc(SCC(=O)Nc2ccccc2)nc(C)n1 | – | 4.21
CN(c1ccccc1)S(=O)(=O)c1ccc(Cl)c(C(=O)NCCc2c[nH]c3ccccc23)c1 | – | -0.834
CC1=C(C(=O)OC(C)C)C(C)C(C(=O)OC(C)C)=C(C)N1 | – | 1.59
COC(=O)CSc1nc2c(c(-c3ccco3)c1C#N)CCCC2 | – | 4.87
O=C(O)c1cccc(-n2cccc2/C=C2/NC(=O)N(c3ccc(Cl)cc3)C2=O)c1 | 2 µM (active) | –
CCn1c2ccccc2c2nc3ccccc3nc21 | – | 2.3
Cc1ccc(/C=C2/SC(=S)N(c3ccc(S(=O)(=O)Nc4nccs4)cc3)C2=O)cc1 | 12.6 µM (active) | –
COC(=O)CCC(=O)Nc1sc2c(c1C#N)CCCC2 | – | -2.49
Cc1noc(NS(=O)(=O)c2ccc(N/C=C\C(=O)c3cccc4ccccc34)cc2)c1C | – | -4.93

Source: PubChem BioAssay AID493169 (National Center for Advancing Translational Sciences (NCATS), 2011)
